{"source": "PubChem BioAssay AID1224856", "about": "(National Center for Advancing Translational Sciences (NCATS), 2016)", "note": "Records with an inconclusive call do not appear. Where a call stands in place of a potency, no number is given. The source made the active and inactive calls. The call rests on the fitted dose curve; in most records, active means well fitted curve in the direction sought with a large enough effect; inconclusive means small, poorly fitted or top-dose-only effect, or another doubt; inactive means no such curve, though single readings can be large or run the other way."}
{"assay": "Cell viability assay for measurement of the protective activity of small molecules against cell death caused by Zika virus infection in human astrocytes", "settings": "human astrocytes ZIKV-induced death, ATP luminescence, 72 h; series mostly up to 46.1 µM", "from_the_text": "National Center for Advancing Translational Sciences [NCATS] Johns Hopkins University School of Medicine Florida State University Assay Overview: Zika virus infection causes cell death in certain cell types including human neural progenitor cells (hNPCs), astrocytes, and astrocytoma cell line (SNB-19). This cell viability assay measures the ATP content (level) in human astrocytes using a luminescence readout that is proportional to viable cell numbers. Decrease in the luminescence signal after Zika virus infection indicates the cell death caused by Zika virus. Small molecule inhibitors […] the decreased luminescence signal after Zika virus infection, indicating the protective effect of that small molecule on the cell death caused by Zika virus infection. This observed protective effect of small molecules against Zika virus induced cell death may result from inhibition of virus replication or cellular response to the virus infection.\nAssay Protocol Summary: The medium for astrocytes contains AM basal medium (ScienCell, Cat.# 1801), AGS (ScienCell, Cat.# 1801), 10% FBS, and 1% Pen/Strep. The ATP content assay kit (PerkinElmer, Cat.# 6016731) was used to determine cell viability. The reagent was reconstituted and prepared as described by the manufacturer. Cells were seeded in 384- or 1536-well assay plates and cultured at 37 C with 5% CO2 for 16 to 20 hours. The typical cell seeding density in the 1536-well plate assay is 350 cells/well in 3 ul medium for astrocytes in the tissue cultured treated/PDL coated plates. Compounds were added to cells and incubated for one hour before addition of ZIKV solution to cells (2 FFU/cell). After incubation at 37 C with 5% CO2 for 72 hours, the reagent mixture of the ATP content assay kit was added to each well, followed by incubation at room temperature for 10 minutes. The luminescence intensity of the assay plates was measured using a ViewLux plate reader (PerkinElmer). […] The percentage inhibitions of the decreased cell viability by small molecule inhibitors were then calculated."}
{"smiles": "C[C@@H](O[C@H]1OCCN(Cc2n[nH]c(=O)[nH]2)[C@@H]1c1ccc(F)cc1)c1cc(C(F)(F)F)cc(C(F)(F)F)c1", "Potency": "inactive"}
{"smiles": "COc1ccc(C=CC(=O)Nc2ccccc2C(=O)O)cc1OC", "Potency": "inactive"}
{"smiles": "CCOCCOC(=O)/C=C/c1ccc(OC)cc1", "Potency": "inactive"}
{"smiles": "CCCCCCCCCCCC(=O)[O][Sn]([CH2]CCC)([CH2]CCC)[O]C(=O)CCCCCCCCCCC", "Potency": "inactive"}
{"smiles": "Cc1[nH]c(C=C2C(=O)Nc3ccccc32)c(C)c1CCC(=O)O", "Potency": "inactive"}
{"smiles": "CC(=O)Nc1ccc([C@H](C)C(=O)Nc2ncc(C(C)C)s2)cc1", "Potency": "4890 nM (active)"}
{"smiles": "Nc1ccc(O)c(C(=O)O)c1", "Potency": "inactive"}
{"smiles": "O=C(O)c1cc([N+](=O)[O-])ccc1NCCCc1ccccc1", "Potency": "inactive"}
{"smiles": "NC(=O)c1cccc2[nH]c(-c3ccc([C@H]4CCCN4)cc3F)nc12", "Potency": "inactive"}
{"smiles": "CCN1CCC(n2cc(CNc3cc(Cl)c4ncc(C#N)c(Nc5ccc(F)c(Cl)c5)c4c3)nn2)CC1", "Potency": "inactive"}
{"smiles": "O=C(/C=C/c1ccccc1)NCCO", "Potency": "inactive"}
{"smiles": "CC1=C(CO)C(=O)O[C@@H]([C@@H](C)[C@H]2CC[C@H]3[C@@H]4C[C@H]5O[C@]56[C@@H](O)C=CC(=O)[C@]6(C)[C@@H]4CC[C@]23C)C1", "Potency": "inactive"}
{"smiles": "Clc1ccccc1-c1nc(-c2ccncc2)no1", "Potency": "inactive"}
{"smiles": "CN(C)c1ccc(/C=C2\\C(=O)Nc3ccccc32)cc1", "Potency": "inactive"}
{"smiles": "COc1cccc2c1C(=O)c1c(O)c3c(c(O)c1C2=O)C[C@@](O)(C(=O)CO)CC3OC1CC(N2CCOC(OC)C2)C(O)C(C)O1", "note": "(stereo not given in full)", "Potency": "436 nM (active)"}
{"smiles": "O=C1CCC[C@@H]2[C@H]3CCCN4CCC[C@@H](CN12)[C@@H]34", "Potency": "inactive"}
{"smiles": "O=c1[nH]nc(Sc2ncc([N+](=O)[O-])s2)n1-c1ccc2c(c1)OCCO2", "Potency": "inactive"}
{"smiles": "CC(=NNC(=S)N1CCC1)c1ccccn1", "Potency": "inactive"}
{"smiles": "O=c1cc(-c2ccccc2)oc2cc(O)cc(O)c12", "Potency": "inactive"}
{"smiles": "O[C@@H](COc1cccc2ncccc12)CN1CCN(C2c3ccccc3[C@@H]3[C@H](c4ccccc42)C3(F)F)CC1", "note": "(stereo not given in full)", "Potency": "inactive"}
{"smiles": "CN1CC(=O)N/C1=N/C(=O)Nc1cccc(Cl)c1", "Potency": "inactive"}
{"smiles": "COc1ccc2nc(NC(=O)Nc3ccccc3)sc2c1", "Potency": "inactive"}
{"smiles": "O=C(O)c1ccccc1Nc1cccc(C(F)(F)F)c1", "Potency": "inactive"}
{"smiles": "O=C(Nc1ccc(Br)cc1)c1cc(Br)cc(Br)c1O", "Potency": "inactive"}
{"smiles": "COc1ccc(NC(=O)/C=C/c2ccc(Cl)cc2)cc1", "Potency": "inactive"}
{"smiles": "Cc1cc(O)c2c(c1)C(=O)c1cc(O)cc(O)c1C2=O", "Potency": "inactive"}
{"smiles": "CN(C)c1ccc(C(=C2C=CC(=[N+](C)C)C=C2)c2ccccc2)cc1", "Potency": "inactive"}
{"smiles": "CN(C)CCCSc1ccccc1NC(=O)/C=C/c1ccccc1", "Potency": "inactive"}
{"smiles": "Cc1nc(-c2ccc(OCC(C)C)c(C#N)c2)sc1C(=O)O", "Potency": "inactive"}
{"smiles": "COc1ccc(-c2cc(=S)ss2)cc1", "Potency": "inactive"}
{"smiles": "CC(C)OC(=O)CCCC=CC[C@@H]1[C@H](C=C[C@@H](O)COc2cccc(C(F)(F)F)c2)[C@H](O)C[C@@H]1O", "Potency": "inactive"}
{"smiles": "Cc1ccc(O)c(N=Nc2ccccc2)n1", "Potency": "inactive"}
{"smiles": "COc1ccc(/C=C/C(=O)Nc2ccccc2C(=O)O)cc1OC", "Potency": "inactive"}
{"smiles": "CC(=O)OC(C)OC(=O)C(C)c1ccc(-c2ccccc2)c(F)c1", "note": "(stereo not given)", "Potency": "inactive"}
{"smiles": "COc1cc(NC(C)CCCN)c2ncccc2c1", "note": "(stereo not given)", "Potency": "inactive"}
{"smiles": "CN1CCN(c2cc3c(nn2)Oc2ccccc2N3C)CC1", "Potency": "inactive"}
{"smiles": "CNC1[C@H](O)C(O[C@@H]2C(O)C(O[C@H]3O[C@H]([C@@H](C)NC)CC[C@H]3N)[C@@H](N)C[C@H]2N)OC[C@]1(C)O", "note": "(stereo not given in full)", "Potency": "inactive"}
{"smiles": "C[C@@H]1CCN(C(=O)CC#N)C[C@H]1N(C)c1ncnc2[nH]ccc12", "Potency": "inactive"}
{"smiles": "O=C(O)CCC(=O)c1ccc(-c2ccccc2)cc1", "Potency": "inactive"}
{"smiles": "COc1cc2nc(N3CCN(C(=O)C4CCCO4)CC3)nc(N)c2cc1OC", "note": "(stereo not given)", "Potency": "inactive"}
